Reference: PubChem BioAssay (NCATS)
Several values for one entry are separate records, joined by “and”; a condition that tells them apart may be missing. Identical values can stand only once. Records with an inconclusive call do not appear. Some structures have more than one record in an assay (separate samples or runs), and their calls can disagree. Some of the results follow. Activity calls are given as the source filed them. Unless noted, calls follow the shape of the dose curve; as a rule, active = well fitted curve in the direction sought with a large enough effect; inconclusive = small, poorly fitted or top-dose-only effect, or another doubt; inactive = no such curve, though single readings can be large; an effect the other way counts as inactive or inconclusive.

Legend:
[1] = biological target: DNA repair nuclease/redox regulator APEX1 (Homo sapiens) (UniProt P27695); experiment: Confirmation qHTS Assay for Inhibitors of the Human Apurinic/apyrimidinic Endonuclease 1 (APE1) (AID 2572); conditions: purified APE1, fluorogenic abasic-site DNA cleavage; also: potency is read from the fitted curve at half-maximal effect; nearly all actives have a fitted effect of over 30% in size
Procedure, shortened: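 Enzyme and test compound were incubated for 15 min at room temperature, after which a 50 nM (final) double-stranded abasic-site substrate bearing 5'-TAMRA and 3'-BHQ-2 was added. Incision was followed as fluorescence increase over three reads.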

[2] = biological target: DNA repair nuclease/redox regulator APEX1 (Homo sapiens) (UniProt P27695); experiment: qHTS FP-Based Assay for Inhibitors of the Human Apurinic/apyrimidinic Endonuclease 1 (APE1) (AID 2573); also: % is scaled to controls: 0 for no effect and ±100 for the full control effect
[3] = Confirmatory screen GU Rhodamine qHTS for Zika virus inhibitors qHTS (AID 1347157); also: nearly all actives have a fitted effect of over 70% in size; also: potency is read from the fitted curve at half-maximal effect;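 as to activity change, negative = inhibition: plate controls were no-inhibitor wells for no effect and no-enzyme wells for full effect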
Procedure, shortened: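 A qHTS format was used, with compound concentrations ranging up to 114 microM. Each compound was preincubated with 25 nM NS2B-NS3 protease, and the substrate was then added at 1.5 microM. Curves were fitted with a 4-parameter Hill model.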

[4] = ZIKV-mCherry secondary qHTS for Zika virus inhibitors (AID 1347158); also: top concentration of the series differs between compounds
Procedure, shortened: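 Vero, 5,000 cells/well, o/n 37 °C; cpd pin-transferred in DMSO; ZIKV-mCherry MOI 1, 48-72 h 37 °C; 32% PFA stock fix, Hoechst; imaged 10x DAPI/mCherry; mCherry+ threshold 450 RFU; % infection.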

[5] = Confirmatory screen NINDS Rhodamine qHTS for Zika virus inhibitors (AID 1347161); also: nearly all actives have a fitted effect of over 60% in size; also: potency is read from the fitted curve at half-maximal effect;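 as to activity change, negative = inhibition: purified Zika NS2B-NS3 protease with linked NS2B cofactor domain and Rhodamine110 peptide substrate; plate controls were no-inhibitor control for no effect and no-enzyme control for full effect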
Procedure, shortened: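 Each compound, titrated, sat 15 min with 25 nM linked protease before 1.5 microM Rhodamine110 substrate went in. Fluorescence gain over the next 15 min, in pH 8.0 Tris with Tween 20, gave Hill-fitted curves.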

[6] = system: Zika virus NS2B-NS3 protease (linked); experiment: 384 well plate NINDS AMC confirmatory qHTS for Zika virus inhibitors (AID 1347163); also: nearly all actives have a fitted effect of over 50% in size; also: potency is read from the fitted curve at half-maximal effect;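 as to activity change, negative = inhibition: linked protease at 5 30 or 60 nM final depending on run; fluorescence of AMC released from Ac-VKTGKR-AMC peptide cleaved by the protease; top concentration of the series differs between compounds; 0% = no-inhibitor control and -100% = no-enzyme control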
Procedure, shortened: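 Linked NS2B-NS3 protease (final 5 nM, 30 nM or 60 nM) was preincubated with compounds (final up to 1 mM) for ~15 minutes. Ac-VKTGKR-AMC substrate (final 30 microM) then reacted for 25 minutes at room temperature in the dark. Fluorescence (ex 355/em 460 nm) was normalized to no-enzyme and no-inhibitor controls.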

[7] = system: Zika virus NS2B-NS3 protease (linked construct); experiment: 384 well plate NINDS Rhodamine confirmatory qHTS for Zika virus inhibitors (AID 1347164); also: nearly all actives have a fitted effect of over 65% in size; also: potency is read from the fitted curve at half-maximal effect;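 as to activity change, negative = inhibition: top concentration of the series differs between compounds; plate controls were no-inhibitor control for no effect and no-enzyme control for full effect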
Procedure, shortened: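 Cleavage of Ac-LKRR-Rhodamine 110 (10 microM final) by linked protease (final 5, 30 or 60 nM) was followed as fluorescence at 485/538 nm after 25 min, room temperature, dark. Compounds preincubated ~15 min.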

[8] = Tertiary RLuc qRT-PCR qHTS assay for Zika virus inhibitors (AID 1347169); also: top concentration of the series differs between compounds; % is scaled to controls: 0 for no effect and ±100 for the full control effect; nearly all actives have a fitted effect of over 55% in size
Procedure, shortened: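 Inhibition of ZIKV-RLuc replication in Vero cells, read as Renilla luminescence 1-1.5 hrs after live-cell substrate addition, following 48-72 hrs infection at MOI 1-2 in presence of compound.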

[9] = Primary qHTS for small molecule stabilizers of the endoplasmic reticulum resident proteome: Secreted ER Calcium Modulated Protein (SERCaMP) assay (AID 1508630); also: % is scaled to controls: 0 for no effect and ±100 for the full control effect
Procedure, shortened: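 GLuc-SERCaMP-expressing SH-SY5Y cells, pretreated 16 h with compound, are challenged with thapsigargin to empty ER calcium stores; after 4 h, coelenterazine is added directly to the medium and luminescence is imaged.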

[10] = AP1 Signaling Pathway (AID 357; active = well fitted curve in either direction with a large enough effect, not every such curve was filed as active;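 also: ME-180 reporter cells stimulated with EGF at its EC50 level; % is scaled to controls: 0 for no effect and ±100 for the full control effect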); conditions: ME-180 AP-1-bla reporter, EGF-induced, beta-lactamase ratio, 5 h; at 17.2 µM (top of the series)
Procedure, shortened: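 Beta-lactamase reporter under AP-1 response element, ME-180 background. Stimulus: EC50 EGF. Compound exposure 5 h, 37 °C. Detection: CCF4, 2.5 h RT, 460/530 nm. Values: AC50 from titration.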

[11] = biological target: Cytochrome P450 1A2 (Homo sapiens) (UniProt P05177); experiment: p450-cyp1a2 (AID 410; calls by dose curve; also: potency is read from the fitted curve at half-maximal effect)
Procedure, shortened: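 Luminescent readout of luciferin formed from Luciferin-ME by human CYP1A2; data normalized against complete inhibition by 57 uM furafylline. Enzyme 20nM, substrate 100uM at Km, 100mM KPO4 buffer, 60 min reaction at room temperature.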

[12] = NFAT Signaling Pathway (AID 444; active = well fitted curve in either direction with a large enough effect, not every such curve was filed as active;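 also: carbachol stimulus at about its EC50 of 1 µM final; % is scaled to controls: 0 for no effect and ±100 for the full control effect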); conditions: Jurkat NFAT-bla M1, carbachol, beta-lactamase ratio, 5 h; at 17.2 µM (top of the series)
Procedure, shortened: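 Read-out: CCF4 FRET ratio (460 nm/530 nm) after 1 h RT dye loading, used for %activity and AC50 from titration series. Cells: Jurkat NFAT-β-lactamase/M1 line, treated with compound plus 1 uM carbachol for 5 h, 37 °C.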

[13] = Stat Signaling Pathway (AID 446; active = well fitted curve in either direction with a large enough effect, not every such curve was filed as active); conditions: ME-180 SIE beta-lactamase reporter, IL-6 stimulated, 5 h; at 17.2 µM (top of the series)
Procedure, shortened: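 Reporter line: ME-180 cervical carcinoma, SIE-beta-lactamase. Treatment: compound with 40 pM IL-6, 5 hrs, 37 C, in low-serum OPTI-MEM with 10 mM HEPES pH 7.3. Detection: 460/530 nm fluorescence.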

[14] = biological target: Glucocorticoid receptor (Homo sapiens) (UniProt P04150); experiment: GR-GFP Redistribution (AID 450;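 active = compounds whose dose series gives a full or clear partial fitted curve of increased nuclear translocation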; also: potency is read from the fitted curve at half-maximal effect); conditions: U2OS GR-GFP nuclear translocation, laser cytometry, 2 h
[15] = biological target: Glucocorticoid receptor (Homo sapiens) (UniProt P04150); experiment: GR-EFC Redistribution (AID 451; calls by dose curve; also: potency is read from the fitted curve at half-maximal effect); conditions: CHO-K1 GR-EFC translocation, beta-gal luminescence, 2 h
Procedure, shortened: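 Translocation of GR-ED fusion to nuclear EA restores b-gal, read by luminescence after 1 h room-temperature detection. Engineered CHO-K1 biosensor cells, 1,000/well, exposed 2 h at 37 C to titrations up to 46 uM final.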

[16] = biological target: 3',5'-cyclic-AMP phosphodiesterase 4B (Homo sapiens) (UniProt Q07343); experiment: qHTS Assay for Inhibitors of PDE-IV (AID 607; active = well fitted activation curve with a large enough effect in the main read-out, with a control signal flat, not every such curve was filed as active; also: % of control where 0% means no effect)
Procedure, shortened: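 Cell-based read-out of cAMP via a modified cyclic nucleotide-gated channel and membrane potential dye (535/590 nm) in HEK293 cells expressing PDE4 endogenously. Compounds tested up to 22.9 uM final; 100 uM RO 20-1724 reference.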

[17] = biological target: Cytochrome P450 2C9 (Homo sapiens) (UniProt P11712); experiment: qHTS Assay for Inhibitors and Substrates of Cytochrome P450 2C9 (AID 883); also: % is scaled to controls: 0 for no effect and ±100 for the full control effect; nearly all actives have a fitted effect of over 60% in size
Procedure, shortened: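 Turnover of Luciferin-H (100uM, KM) by 10nM human CYP2C9 was measured over 60 min at 37C with NADPH regeneration; inhibitors and some substrates reduce luminescence. Data normalized to sulphaphenazole 57uM.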

[18] = biological target: Cytochrome P450 3A4 (Homo sapiens) (UniProt P08684); experiment: qHTS Assay for Inhibitors and Substrates of Cytochrome P450 3A4 (AID 884); also: potency is read from the fitted curve at half-maximal effect; nearly all actives have a fitted effect of over 50% in size
Procedure, shortened: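 20 nM human CYP3A4 with 25 uM Luciferin-PPXE (at KM) in 200 mM KPO4, preincubated 10 min with compound; NADPH regeneration started a 60 min RT reaction. Luciferin detected by luminescence, normalized to 57 uM ketoconazole as full inhibition.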

[19] = biological target: Cytochrome P450 3A4 (Homo sapiens) (UniProt P08684); experiment: qHTS Assay for Activators of Cytochrome P450 3A4 (AID 885); also: nearly all actives have a fitted effect of over 65% in size
Procedure, shortened: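 Signal was normalized against complete inhibition by 57 uM ketoconazole. The reaction used 20nM CYP3A4 with 25uM Luciferin-PPXE, 10-min compound preincubation and a 60-min NADPH-supported step at RT.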

[20] = biological target: Cytochrome P450 2C19 (Homo sapiens) (UniProt P33261); experiment: qHTS Assay for Inhibitors and Substrates of Cytochrome P450 2C19 (AID 899); also: nearly all actives have a fitted effect of over 60% in size; also: potency is read from the fitted curve at half-maximal effect
Procedure, shortened: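 Reactions contain 5nM enzyme, 10uM Luciferin-H EGE (KM) and 50mM KPO4; compound preincubates 10 min at 37C, NADPH regeneration starts turnover for 60 min. Luminescence after detection reagent gives activity.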

[21] = qHTS Assay for Lipid Storage Modulators (AID 1519; calls by dose curve); conditions: Drosophila S3 cells, BODIPY lipid droplet/cell ratio, laser cytometry, cells loaded with oleic acid
Procedure, shortened: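 Cells seeded at 5,000 per well were treated with compounds over a concentration series and loaded with oleic acid (400 uM, as added). Lipid droplet fluorescence (488 nm excitation, 500-530 nm channel) was read by laser-scanning cytometry and normalized to 20 uM Triacsin C.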

[22] = biological target: Ubiquitin carboxyl-terminal hydrolase 1 (Homo sapiens) (UniProt O94782); experiment: Inhibitors of USP1/UAF1: Pilot qHTS (AID 504865); also: potency is read from the fitted curve at half-maximal effect; nearly all actives have a fitted effect of over 35% in size
Procedure, shortened: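 Enzyme-free wells gave the negative control, while test wells held 1nM USP1/UAF1 preincubated with compound for 15 min at room temperature. Ub-Rho at 150nM final started the reaction, and fluorescence at 480/540 nm was recorded kinetically.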

[23] = biological target: DNA dC->dU-editing enzyme APOBEC-3G (Homo sapiens) (UniProt Q9HC16); experiment: qHTS for inhibitors of Vif-A3G interactions: Validation (AID 588379); also: 0% is about no effect
Procedure, shortened: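 HeLa cells stably expressing Vif and A3G-eYFP, 700 cells/well, incubated overnight at 37 deg C, then exposed to compound overnight at 37 deg C. Inhibition of Vif-mediated degradation read as increased yellow fluorescence (Ex 488/Em 500-530) by laser-scanning cytometry.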

[24] = Confirmatory qHTS for small molecule stabilizers of the endoplasmic reticulum resident proteome: Secreted ER Calcium Modulated Protein (SERCaMP) assay (AID 1508628); also: potency is read from the fitted curve at half-maximal effect; nearly all actives have a fitted effect of over 40% in size
Procedure, shortened: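 SH-SY5Y cells stably expressing GLuc-SERCaMP, treated 16 h with compound (primary 1.53, 7.67, 38.3 uM; confirmation 11 concentrations, up to 76.6 uM), then 100 nM thapsigargin for 4 h. Secreted Gaussia luciferase in medium read by coelenterazine luminescence.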

[25] = Confirmation and Secondary Assay for Modulators of Hemoglobin Beta Chain Splicing at IVS2 654 locus (AID 910);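 also: HeLa cells stably carrying EGFP split by mutant beta-globin IVS2-654 intron; per-well total GFP intensity by laser scanning cytometry after 2-day treatment; % of control where 0% means no effect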
Procedure, shortened: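 Readout: per-well total peak green fluorescence (488 nm ex, 500–520 nm em) from objects 5–250 µm, reflecting correct splicing of an EGFP-654 reporter. Compounds were applied for 2 days at 37 °C to overnight-plated HeLa EGFP-654 cells; controls were DMSO and 500 nM IVS2-654 PNA.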

[26] = Confirmation and Secondary Assay for Modulators of Hemoglobin Beta Chain Splicing at IVS2 705 locus (AID 930);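 also: HeLa cells stably expressing the EGFP-705 splicing reporter; GFP fluorescence per well restored by corrected splicing of the IVS2-705 intron in EGFP; % of control where 0% means no effect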
Procedure, shortened: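 Per-well GFP, captured at 1 x 8 µm resolution with 488 nm excitation, served as the read-out for HeLa EGFP-705 cells incubated 2 days with test compound versus DMSO.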

[27] = biological target: Cytochrome P450 2C9 (Homo sapiens) (UniProt P11712); experiment: Cytochrome P450 family 2 subfamily C member 9 (CYP2C9) small molecule antagonists: luciferase biochemical (cell-free) qHTS assay (AID 1645842; active = well fitted curve in the direction sought with a large enough effect in the repeat runs; an effect the other way counts as inactive or inconclusive; also: potency is read from the fitted curve at half-maximal effect; nearly all actives have a fitted effect of over 55% in size)
Procedure, shortened: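 Luminescence, after 20 min with luciferin detection reagent, reflected CYP2C9 turnover during a 1 h NADPH-driven reaction at 37C. Enzyme-substrate mix contained 0.4% bovine serum albumin and was preincubated with compound 10 min at room temperature.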

[28] = measured here: cell count channel max response
[29] = measured here: lipid channel max response

Sequence of Cytochrome P450 3A4 (Homo sapiens) (P08684 whole entry, looked up): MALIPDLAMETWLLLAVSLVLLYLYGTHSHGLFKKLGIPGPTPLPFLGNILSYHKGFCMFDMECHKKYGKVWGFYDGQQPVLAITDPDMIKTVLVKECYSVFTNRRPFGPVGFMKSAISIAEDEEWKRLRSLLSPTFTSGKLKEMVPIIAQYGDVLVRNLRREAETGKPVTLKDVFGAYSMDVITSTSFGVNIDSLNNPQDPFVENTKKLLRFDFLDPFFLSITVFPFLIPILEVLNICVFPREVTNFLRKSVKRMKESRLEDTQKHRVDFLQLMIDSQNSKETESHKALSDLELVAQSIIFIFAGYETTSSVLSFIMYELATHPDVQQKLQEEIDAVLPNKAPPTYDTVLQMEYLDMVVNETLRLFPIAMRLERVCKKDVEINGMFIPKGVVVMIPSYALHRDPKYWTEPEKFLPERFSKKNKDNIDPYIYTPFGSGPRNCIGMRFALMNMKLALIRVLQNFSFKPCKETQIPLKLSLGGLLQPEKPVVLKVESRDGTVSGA
Sequence of Ubiquitin carboxyl-terminal hydrolase 1 (Homo sapiens) (O94782 whole entry, looked up): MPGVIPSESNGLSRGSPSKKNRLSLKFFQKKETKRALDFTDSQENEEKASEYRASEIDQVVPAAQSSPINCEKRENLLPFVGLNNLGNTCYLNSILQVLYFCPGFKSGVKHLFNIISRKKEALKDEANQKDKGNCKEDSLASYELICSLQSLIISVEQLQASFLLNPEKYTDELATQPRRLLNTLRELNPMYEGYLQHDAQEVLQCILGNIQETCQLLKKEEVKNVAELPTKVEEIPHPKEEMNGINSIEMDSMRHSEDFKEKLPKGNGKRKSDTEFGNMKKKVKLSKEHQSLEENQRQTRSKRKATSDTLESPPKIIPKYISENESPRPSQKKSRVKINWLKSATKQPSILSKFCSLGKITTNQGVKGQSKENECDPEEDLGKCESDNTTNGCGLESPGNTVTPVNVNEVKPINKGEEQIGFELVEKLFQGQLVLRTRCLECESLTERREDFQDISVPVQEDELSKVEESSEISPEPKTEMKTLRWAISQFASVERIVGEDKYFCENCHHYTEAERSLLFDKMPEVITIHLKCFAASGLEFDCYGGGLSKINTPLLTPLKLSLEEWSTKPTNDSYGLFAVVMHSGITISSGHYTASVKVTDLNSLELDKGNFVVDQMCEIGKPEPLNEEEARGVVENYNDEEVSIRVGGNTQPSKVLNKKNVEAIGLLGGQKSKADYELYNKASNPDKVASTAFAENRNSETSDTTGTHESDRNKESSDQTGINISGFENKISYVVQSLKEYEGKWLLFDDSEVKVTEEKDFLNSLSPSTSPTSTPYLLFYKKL
Sequence of Glucocorticoid receptor (Homo sapiens) (P04150 whole entry, looked up, the tested form may be a part): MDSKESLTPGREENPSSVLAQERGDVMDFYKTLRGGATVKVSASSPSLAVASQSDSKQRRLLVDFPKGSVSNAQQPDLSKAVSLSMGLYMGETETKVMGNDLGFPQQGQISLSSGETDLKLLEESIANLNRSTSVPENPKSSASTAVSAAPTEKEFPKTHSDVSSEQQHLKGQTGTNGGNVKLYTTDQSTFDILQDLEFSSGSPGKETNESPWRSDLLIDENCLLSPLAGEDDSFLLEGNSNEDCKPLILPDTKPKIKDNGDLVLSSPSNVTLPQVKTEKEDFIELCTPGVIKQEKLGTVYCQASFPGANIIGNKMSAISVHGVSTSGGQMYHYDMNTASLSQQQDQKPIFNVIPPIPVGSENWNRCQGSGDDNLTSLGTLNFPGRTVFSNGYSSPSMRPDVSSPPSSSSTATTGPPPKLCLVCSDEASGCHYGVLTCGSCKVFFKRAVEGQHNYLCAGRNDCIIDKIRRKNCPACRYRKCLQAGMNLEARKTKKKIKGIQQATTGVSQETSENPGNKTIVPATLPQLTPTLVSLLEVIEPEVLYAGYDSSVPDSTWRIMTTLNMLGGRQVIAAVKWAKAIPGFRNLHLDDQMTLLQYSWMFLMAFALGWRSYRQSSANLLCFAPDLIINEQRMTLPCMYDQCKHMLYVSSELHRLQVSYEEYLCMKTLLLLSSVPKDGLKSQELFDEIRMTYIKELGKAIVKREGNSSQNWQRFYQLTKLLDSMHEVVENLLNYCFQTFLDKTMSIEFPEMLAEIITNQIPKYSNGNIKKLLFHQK
Sequence of Cytochrome P450 2C9 (Homo sapiens) (P11712 whole entry, looked up): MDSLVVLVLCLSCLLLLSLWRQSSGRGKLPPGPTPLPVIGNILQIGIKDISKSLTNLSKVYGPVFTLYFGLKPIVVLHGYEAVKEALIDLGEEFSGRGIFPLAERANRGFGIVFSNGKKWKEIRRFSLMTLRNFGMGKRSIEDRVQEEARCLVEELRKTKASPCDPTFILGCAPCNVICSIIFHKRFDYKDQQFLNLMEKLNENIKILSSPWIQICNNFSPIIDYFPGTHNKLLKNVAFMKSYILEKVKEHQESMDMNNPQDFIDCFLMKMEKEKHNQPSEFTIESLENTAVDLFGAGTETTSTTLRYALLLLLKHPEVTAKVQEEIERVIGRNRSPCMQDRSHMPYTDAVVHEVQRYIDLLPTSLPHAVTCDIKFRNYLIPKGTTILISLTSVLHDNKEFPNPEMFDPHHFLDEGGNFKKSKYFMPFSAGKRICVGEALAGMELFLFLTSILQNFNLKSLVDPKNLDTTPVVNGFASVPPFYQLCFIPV
Sequence of 3',5'-cyclic-AMP phosphodiesterase 4B (Homo sapiens) (Q07343 whole entry, looked up): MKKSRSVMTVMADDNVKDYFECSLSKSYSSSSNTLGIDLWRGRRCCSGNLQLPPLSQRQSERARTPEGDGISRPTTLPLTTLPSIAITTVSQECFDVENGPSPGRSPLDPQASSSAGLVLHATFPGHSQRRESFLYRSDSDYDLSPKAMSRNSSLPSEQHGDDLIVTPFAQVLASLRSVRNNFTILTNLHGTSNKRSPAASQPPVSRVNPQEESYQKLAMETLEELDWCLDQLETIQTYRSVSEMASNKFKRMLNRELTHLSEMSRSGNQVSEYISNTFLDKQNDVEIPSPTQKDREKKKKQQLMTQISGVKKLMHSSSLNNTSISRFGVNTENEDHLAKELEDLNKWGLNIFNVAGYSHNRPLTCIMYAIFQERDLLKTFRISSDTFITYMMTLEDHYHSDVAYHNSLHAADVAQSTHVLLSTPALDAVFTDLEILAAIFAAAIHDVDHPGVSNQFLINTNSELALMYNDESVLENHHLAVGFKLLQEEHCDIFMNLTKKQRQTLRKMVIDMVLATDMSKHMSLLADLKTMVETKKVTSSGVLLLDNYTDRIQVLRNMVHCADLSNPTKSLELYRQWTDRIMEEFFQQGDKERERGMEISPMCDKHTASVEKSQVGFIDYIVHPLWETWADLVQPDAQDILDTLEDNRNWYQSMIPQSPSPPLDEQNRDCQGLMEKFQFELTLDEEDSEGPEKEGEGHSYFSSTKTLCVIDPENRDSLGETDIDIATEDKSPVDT
Sequence of DNA repair nuclease/redox regulator APEX1 (Homo sapiens) (P27695 whole entry, looked up): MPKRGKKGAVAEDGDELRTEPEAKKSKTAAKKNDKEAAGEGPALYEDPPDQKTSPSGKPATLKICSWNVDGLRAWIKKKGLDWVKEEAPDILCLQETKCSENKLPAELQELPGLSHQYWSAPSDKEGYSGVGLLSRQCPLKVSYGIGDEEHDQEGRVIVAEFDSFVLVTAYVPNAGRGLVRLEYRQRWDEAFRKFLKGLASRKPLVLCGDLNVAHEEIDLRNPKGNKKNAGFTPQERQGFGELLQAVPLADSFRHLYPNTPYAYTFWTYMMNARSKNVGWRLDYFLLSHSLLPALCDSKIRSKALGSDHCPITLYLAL
Sequence of Cytochrome P450 1A2 (Homo sapiens) (P05177 whole entry, looked up): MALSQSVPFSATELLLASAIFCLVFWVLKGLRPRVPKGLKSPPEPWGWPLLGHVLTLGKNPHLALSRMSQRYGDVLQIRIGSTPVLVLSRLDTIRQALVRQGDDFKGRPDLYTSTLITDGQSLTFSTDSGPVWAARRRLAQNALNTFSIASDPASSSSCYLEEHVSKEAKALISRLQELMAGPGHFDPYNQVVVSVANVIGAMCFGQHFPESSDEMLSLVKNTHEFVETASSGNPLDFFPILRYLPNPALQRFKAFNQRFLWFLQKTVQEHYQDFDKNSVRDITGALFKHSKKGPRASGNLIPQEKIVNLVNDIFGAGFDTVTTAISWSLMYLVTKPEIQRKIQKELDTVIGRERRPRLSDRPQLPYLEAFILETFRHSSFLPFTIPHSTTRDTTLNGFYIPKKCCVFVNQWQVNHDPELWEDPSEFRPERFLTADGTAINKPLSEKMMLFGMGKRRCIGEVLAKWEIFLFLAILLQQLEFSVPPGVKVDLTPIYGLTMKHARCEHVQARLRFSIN
Sequence of Cytochrome P450 2C19 (Homo sapiens) (P33261 whole entry, looked up): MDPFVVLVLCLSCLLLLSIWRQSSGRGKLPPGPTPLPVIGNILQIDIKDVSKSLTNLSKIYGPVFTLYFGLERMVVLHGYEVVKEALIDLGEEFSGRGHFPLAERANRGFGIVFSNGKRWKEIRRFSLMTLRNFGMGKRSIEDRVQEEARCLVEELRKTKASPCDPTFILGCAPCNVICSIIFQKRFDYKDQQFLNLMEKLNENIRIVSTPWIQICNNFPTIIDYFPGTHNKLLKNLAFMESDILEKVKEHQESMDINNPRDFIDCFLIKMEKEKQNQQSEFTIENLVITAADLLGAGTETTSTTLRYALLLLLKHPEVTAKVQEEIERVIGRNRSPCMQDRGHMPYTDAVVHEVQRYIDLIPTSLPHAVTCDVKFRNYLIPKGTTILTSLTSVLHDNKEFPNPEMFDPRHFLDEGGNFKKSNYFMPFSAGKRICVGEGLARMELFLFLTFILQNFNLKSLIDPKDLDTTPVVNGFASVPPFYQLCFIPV
Sequence of DNA dC->dU-editing enzyme APOBEC-3G (Homo sapiens) (Q9HC16 whole entry, looked up): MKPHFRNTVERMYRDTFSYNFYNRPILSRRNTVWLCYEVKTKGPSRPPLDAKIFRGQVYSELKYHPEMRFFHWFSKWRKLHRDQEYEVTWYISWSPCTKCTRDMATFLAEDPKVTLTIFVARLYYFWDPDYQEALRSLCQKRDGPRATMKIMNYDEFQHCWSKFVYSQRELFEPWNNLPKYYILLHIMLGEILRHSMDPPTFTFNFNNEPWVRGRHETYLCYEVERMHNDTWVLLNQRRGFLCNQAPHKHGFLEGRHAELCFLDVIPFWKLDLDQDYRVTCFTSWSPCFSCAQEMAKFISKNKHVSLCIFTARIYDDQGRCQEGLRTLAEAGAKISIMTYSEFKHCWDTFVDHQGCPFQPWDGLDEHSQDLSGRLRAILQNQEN

O=c1c(O)c(Br)ccc2c(Br)c(O)c(O)c(O)c12
active: Potency [1] 0.316 µM | Potency [3] 39.8 µM | Potency [5] 7.94 µM | Potency [6] 158 µM | Potency [7] 89.1 µM
inactive: outcome [2] | Potency [4] | Potency [8] | Potency [9]

COc1cc(-c2ccc(N=Nc3ccc4c(S(=O)(=O)O)cc(S(=O)(=O)O)c(N)c4c3O)c(OC)c2)ccc1N=Nc1ccc2c(S(=O)(=O)O)cc(S(=O)(=O)O)c(N)c2c1O
3.98 µM (active) and inactive: Potency [20]
inactive: activity change, negative = inhibition [10] 15% | activity change, negative = inhibition [12] 0.00688% | activity, negative = inhibition [13] -15.7% | Potency [14] > 20.6 µM and > 46 µM | Potency [15] > 20.6 µM and > 46 µM | Potency [16] | Potency [17] | Potency [19] | activity change, negative = inhibition ([21]; at 25.7 µM (top of the series)) 3.4% | Potency [23] | Potency [4] | Potency [7] | Potency [8] | activity change, negative = inhibition [9] -28.6% [at 7.35 µM]
active: Potency [11] 12.6 µM and 20 µM | Potency [18] 15.8 µM | Potency [22] 17.8 µM and 8.91 µM | Potency [3] 2.82 µM | Potency [5] 2 µM | Potency [6] 7.08 µM | Potency [24] 28.2 µM
1.95%: max response [21, 28]
8.3%: max response [21, 29]

O=c1oc2cc(O)ccc2cc1-c1nc(-c2ccc(Cl)c(Cl)c2)cs1
inactive: Potency [4] | Potency [6] | Potency [8]
active: Potency [3] 11.2 µM

O=C(Nc1cccc(C(=O)OCc2cc(=O)n3nc(C4CC4)sc3n2)c1)c1cccc(Cl)c1
inactive: Potency [4]
active: Potency [3] 56.2 µM

O=C(Nc1ccc(C(=O)OCc2cc(=O)n3nc(C4CC4)sc3n2)cc1)c1cccc(F)c1
inactive: Potency [3]

CCOC(=O)c1ccc(NC(=O)c2nc(SCc3ccccc3F)ncc2Cl)cc1
inactive: Potency [3] | Potency [5]

Nc1c(N=Nc2ccc([N+](=O)[O-])cc2)c(S(=O)(=O)O)cc2cc(S(=O)(=O)O)c(/C=C/c3ccccc3)c(O)c12
active: Potency [3] 3.16 µM | Potency [5] 2.82 µM | Potency [6] 79.4 µM | Potency [7] 14.1 µM

O=C1c2ccc(O)c(O)c2C(=O)c2c(O)ccc(O)c21
-10.7%: max response [21, 28]
-3.59%: max response [21, 29]
active: Potency [22] 79.4 µM | Potency [3] 12.6 µM | Potency [5] 5.62 µM | Potency [6] 31.6 µM | Potency [27] 19 µM
inactive: outcome [25] | outcome [26] | activity change, negative = inhibition ([21]; at 57.5 µM (top of the series)) 6.47% | Potency [4] | Potency [7]
